# Experimental data reported in PubChem BioAssay.
# Calls of active or inactive are those of the source.
# Legend:
# Albumin (Bos taurus) = Albumin (Bos taurus) (UniProt P02769); assay: compounds binding labelled BSA control protein – biochemical, small-molecule microarray, Alexa647 label, 635/667 nm fluorescence, artefact control for SMM control protein annotation, profiling panel (AID 1118); settings: BSA-A647 binding, fluorescence 635 nm, higher = more signal;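 note: score merges 667 nm emission intensity and signal-to-noise per printed compound spot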
# [1] = probe aXIP binding to arrayed compounds – biochemical, NeuroSMM set, 635/667 nm fluorescence, primary screen (AID 1119); settings: small-molecule microarray, higher = more signal, called active from +8 up or from −8 down;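 note: probe is the protein aXip251-270 applied at 1 µg/mL to compound-printed slides; binding of probe to printed compounds measured as 667 nm fluorescence plus signal to noise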
# [2] = probe aNOTCH3 binding on compound microarray – biochemical, small-molecule microarray, 635/667 nm fluorescence, primary screen (AID 1120); settings: higher = more signal;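 note: probe is a biotin-tagged antibody raised against NOTCH3 rather than NOTCH3 protein; score merges spot fluorescence near 667 nm with spot signal to noise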
# [3] = probe aNOTCH2 binding on compound microarray – biochemical, small-molecule microarray, 635/667 nm fluorescence, primary screen (AID 1121); settings: higher = more signal;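 note: score merges feature fluorescence read at 667 nm with its signal to noise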
# [4] = target: Carbonic anhydrase 2 (Homo sapiens) (UniProt P00918); assay: compounds binding carbonic anhydrase 2 – biochemical, small-molecule microarray, Alexa647-labelled CAII, profiling panel (AID 1122); settings: CAII-A647 binding fluorescence, higher = more signal
# [5] = COS7 lysate on small-molecule microarray, probe aHis, 635 nm (AID 1123); settings: COS7 cell lysate, fluorescence, higher = more signal;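 note: z-score combines 667nm fluorescence intensity with signal-to-noise per printed compound spot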
# [6] = probe aLAP1 signal on lysate-treated microarray – cell lysate, small-molecule microarray, COS7 lysate, primary screen (AID 1124); settings: probe aLAP1, fluorescence, higher = more signal;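 note: lysate comes from COS7 cells expressing LAP1 and is applied at 0.3 µg/mL; score merges spot fluorescence near 667 nm with signal-to-noise over triplicate slides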
# Sam68 (KHDRBS1) = assay: compounds binding KHDRBS1 protein – biochemical, small-molecule microarray, 635 nm fluorescence, primary screen (AID 1125); settings: higher = more signal;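 note: score merges 667 nm channel intensity with signal to noise over triplicate slides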
# [7] = test system: Chordin-like protein 2 (CHRDL2); assay: compounds binding chordin-like 2 – biochemical, small-molecule microarray, 635 nm fluorescence, primary screen (AID 1126); settings: fluorescence 635 nm, higher = more signal;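 note: printed compound slides probed with Chrdl2 protein at 4 µg/mL for 1 h at 4 C; score merges 667 nm emission intensity with signal to noise over three replicate slides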
# [8] = target: Concanavalin-A (Canavalia ensiformis) (UniProt P02866); assay: compounds binding concanavalin A lectin – biochemical, small-molecule microarray, Alexa647 label, 635 nm, artefact control for SMM control protein annotation, primary screen (AID 1127); settings: ConA-A647 binding fluorescence, higher = more signal;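 note: z combines 667 nm emission intensity with signal-to-noise across three replicate slides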
# Sequence of Concanavalin-A (Canavalia ensiformis) (P02866 whole entry, looked up): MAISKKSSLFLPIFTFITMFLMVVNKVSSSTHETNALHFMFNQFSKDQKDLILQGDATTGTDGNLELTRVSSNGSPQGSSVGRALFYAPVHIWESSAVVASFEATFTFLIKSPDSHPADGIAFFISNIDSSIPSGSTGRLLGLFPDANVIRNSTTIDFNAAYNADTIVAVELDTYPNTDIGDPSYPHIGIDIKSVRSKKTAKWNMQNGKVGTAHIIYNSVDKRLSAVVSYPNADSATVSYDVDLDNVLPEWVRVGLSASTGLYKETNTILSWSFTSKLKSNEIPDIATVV
# Sequence of Albumin (Bos taurus) (P02769 whole entry, looked up): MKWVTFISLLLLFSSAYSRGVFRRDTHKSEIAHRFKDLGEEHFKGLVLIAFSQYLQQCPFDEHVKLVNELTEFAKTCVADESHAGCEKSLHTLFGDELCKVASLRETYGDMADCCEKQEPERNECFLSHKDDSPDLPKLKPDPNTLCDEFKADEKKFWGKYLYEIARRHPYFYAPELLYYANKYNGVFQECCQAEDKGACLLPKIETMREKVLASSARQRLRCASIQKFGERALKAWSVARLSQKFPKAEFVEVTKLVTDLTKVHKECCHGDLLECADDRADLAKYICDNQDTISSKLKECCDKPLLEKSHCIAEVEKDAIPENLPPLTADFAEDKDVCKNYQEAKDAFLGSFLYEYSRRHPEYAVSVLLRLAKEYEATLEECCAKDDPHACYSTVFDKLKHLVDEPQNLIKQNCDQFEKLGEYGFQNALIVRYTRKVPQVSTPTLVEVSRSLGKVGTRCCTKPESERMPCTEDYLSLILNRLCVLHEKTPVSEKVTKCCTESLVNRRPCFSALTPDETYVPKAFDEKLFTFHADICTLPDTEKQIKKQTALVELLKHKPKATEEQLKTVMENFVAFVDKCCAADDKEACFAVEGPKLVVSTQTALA
SMILES,composite z-score (Albumin (Bos taurus)),composite Z-score [1],composite z-score [2],composite z-score [3],composite z-score [4],composite z-score [5],composite z-score [6],composite z-score (Sam68 (KHDRBS1)),composite z-score [7],composite z-score [8]
COc1ccc([Si](C)(C)[C@H]2[C@H](CC(=O)N3Cc4ccccc4C[C@H]3CO)O[C@@]3(C(=O)N(Cc4cccc(N5CCC5=O)c4)c4ccccc43)[C@@H]2C)cc1,-0.606,0.923 (inactive),-0.0003,-0.14,0.584,1.4,0.0972,1.2,1.21,0.64
C=CCOC(=O)[C@H]1[C@@H]2C(=O)O[C@@H](c3ccccc3)[C@@H](c3ccccc3)N2[C@@H](c2ccc(OCCOC(=O)[C@H]3C[C@H]4C(=O)N[C@@H](CCCCN(C)C)C(=O)N4[C@H]3c3ccc(O)cc3)cc2)[C@]12C(=O)Nc1ccc(I)cc12,0.412,0.432 (inactive),0.282,-0.0028,0.493,1.45,0.651,1.31,1.18,1.15
COC(=O)[C@@]1(Cc2ccc(F)cc2)[C@H]2c3cc(C(=O)N4CCCC4)n(Cc4ccc(S(C)(=O)=O)cc4)c3C[C@H]2CN1C(=O)c1ccccc1,1.08,1 (inactive),0.827,0.365,0.718,3.34,1.21,0.995,-0.26,1.05
O=C1C[C@@](C(=O)NCC(F)(F)F)(c2ccc([N+](=O)[O-])cc2)[C@@H](c2ccc(CO)cc2I)N1C1CCCCC1,0.365,0.004 (inactive),0.03,-0.0394,0.437,2.22,-0.0164,1.23,0.189,0.676
CC1CC/C=C\[C@H]2OC34C=CCN(C(C)(C)C)C(=O)[C@H]3N(C(C)CO)C(=O)[C@@H]4C2C(=O)O1 (stereo not given in full),-0.92,-0.0245 (inactive),-0.122,-0.13,0.4,-0.187,0.199,-1.47,-0.454,-2.17
COc1ccc(C#Cc2ccc3c(c2)[C@]2(C(=O)N3)[C@H](c3ccccc3OCCO)N3[C@H](c4ccccc4)[C@H](c4ccccc4)OC(=O)[C@H]3[C@@H]2C(=O)Nc2nc3ccccc3s2)cc1,0.187,0.317 (inactive),1.12,0.0559,0.327,0.646,0.0878,1.31,0.886,0.931
C=C(C)[C@@H]1CC=C(C(O)C2C=CC3C(=O)N(C)C(=O)C3N2Nc2ccccc2)CC1 (stereo not given in full),0.203,0.0898 (inactive),0.15,-0.0617,0.372,0.491,0.201,0.838,1.38,0.183
[N-]=[N+]=NCc1ccccc1[C@@H]1OC(c2ccc(OCCCO)cc2)=N[C@]1(Cc1ccccc1)C(N)=O,0.979,-0.791 (inactive),0.526,0.0646,0.783,1.79,0.222,1.3,-0.692,1.16
C=CC[C@@]12N=C(c3ccc(OCCCO)cc3)O[C@@H]1c1ccccc1N(C)C2=O,-0.16,-0.419 (inactive),0.0637,-0.0374,0.655,2.67,0.319,1.22,0.718,0.838
CCCC[C@H]1OB(O)C[C@H]2C1=C(COC)Cn1c(=O)n(-c3ccccc3)c(=O)n12,0.0697,-0.166 (inactive),-0.0903,-0.172,-0.185,0.56,0.0521,0.439,0.432,-0.317
C=CCC(OC(C)=O)[C@@H]1[C@@H](N(Cc2ccc(-c3ccccc3)cc2)C(=O)c2ccc(-c3ccccc3)cc2)c2cc(OCCCO)ccc2N1C(=O)Cc1ccc2ccccc2c1 (stereo not given in full),0.108,-0.316 (inactive),-0.0057,-0.213,0.002,0.522,-0.0155,0.621,0.156,-0.288
C=C(COC)/C(=C/C[C@@H](OC(=O)c1ccncc1)c1ccc(CO)o1)c1cc(C(=O)OC)ccc1OC,0.0436,-0.0882 (inactive),0.0979,-0.104,0.482,0.641,1.46,1.31,1.1,1.14
O=C(c1ccccc1)N1Cc2ccccc2C[C@@]2(COC(c3ccc(OCCCO)cc3)=N2)C1=O,0.833,-0.305 (inactive),-0.0647,-0.0304,0.288,2.66,0.549,1.29,0.271,1.11
CCOC(=O)C[C@H]1[C@H](OC(=O)c2cc3ccccc3oc2=O)[C@@H](NC(=O)c2ccccc2)c2cc(OCCCO)ccc2N1C(=O)c1ccc2ccccc2n1,-0.117,0.315 (inactive),0.0496,0.655,0.515,0.922,0.0418,0.845,0.651,0.821
CC(C)C(=C=CC[C@@H](O)c1ccc(OCCO)cc1)C[C@@H](O)c1ccccn1,-0.363,1.24 (inactive),0.0553,-0.13,0.368,-0.0995,0.33,0.726,1.38,0.817
COc1ccc(/C=C/C=O)cc1,-0.85,-0.174 (inactive),-0.0032,-0.0468,-0.206,-0.513,0.0998,-0.235,0.309,-0.415
CCCCC(CC)C(O)C1C=CC2C(=O)N(Cc3ccccc3)C(=O)C2N1n1cnnc1 (stereo not given),0.0178,0.0835 (inactive),0.0116,-0.126,0.424,0.262,-0.192,0.26,-0.353,0.273
NCCCCCCNC(=O)[C@@H]1C[C@@H]2C(=O)NCC(=O)N2[C@@H]1c1ccc(O)cc1,0.741,0.706 (inactive),-0.232,-0.124,0.4,0.738,0.0946,1.28,1.17,1.17
O=C(NCCO)C1=C[C@H](Oc2ccccc2I)[C@@H](O)[C@H](N(Cc2ccco2)C(=O)Cc2ccccc2)C1,-0.884,0.524 (inactive),-0.0014,-0.0956,-0.17,-0.604,-0.0107,-0.24,0.607,-0.981
O=C1C2C=CC(C(O)c3cccc4ccccc34)N(Nc3ccccc3F)C2C(=O)N1c1ccccc1 (stereo not given),0.799,0.791 (inactive),0.614,0.0007,0.728,2.76,0.491,1.29,-0.539,1.09
O=C1C[C@@](C(=O)NC2CC2)(c2ccc([N+](=O)[O-])cc2)[C@@H](c2ccc(CO)cc2I)N1C1CCCCC1,0.554,0.142 (inactive),0.0596,-0.14,0.452,1.77,-0.0328,1.29,0.397,1.04
NC(=O)N1C(=O)C2C(C1=O)C1C=C(c3ccc(CO)cc3)C2C(c2cccs2)N1Cc1cccc(OC(F)(F)F)c1 (stereo not given),-0.137,0.29 (inactive),0.111,-0.0449,0.72,0.669,0.798,-0.882,0.38,-0.0204
CCCCCCc1nc(-c2cc(C)c(OC)c(C)c2)cc2c1[Si](C(C)C)(C(C)C)OC2,-0.623,0.244 (inactive),-0.0111,-0.113,0.0878,-0.241,-0.0553,0.363,0.119,0.208
C=CCC(OC(C)=O)[C@@H]1[C@@H](N(Cc2cccc3ccccc23)C(=O)c2ccc(-c3ccccc3)cc2)c2cc(OCCCO)ccc2N1C(=O)c1ccc2ccccc2c1 (stereo not given in full),0.416,-0.732 (inactive),0.116,-0.0533,0.16,0.735,0.169,0.721,-0.0354,-0.0377
CC1(C)C2C=C(C(O)C3C=CC4C(=O)NC(=O)C4N3Nc3ccc(Cl)cc3Cl)C[C@@H]1C2 (stereo not given in full),0.818,0.392 (inactive),0.323,0.155,0.423,1.24,0.906,0.337,0.061,0.899
COc1ccc(CCNC(=O)[C@@]2(C)c3ccccc3C(=O)N(C(C)C)[C@H]2c2ccc(CO)cc2)cc1,0.252,0.768 (inactive),-0.0074,-0.151,0.578,0.216,0.591,-0.38,0.397,0.613
NC(=O)NCC#Cc1ccc2c(c1)[C@]1(C(=O)N2)[C@H](C(=O)Nc2nc3ccccc3s2)[C@H]2C(=O)O[C@H](c3ccccc3)[C@H](c3ccccc3)N2[C@@H]1c1ccccc1OCCO,0.46,1.24 (inactive),1.1,0.0196,0.39,2.83,1.14,1.18,0.277,1.08
